About 83,000 compounds went through this panel and 20% of them were active in at least one assay; those are over-represented in the sample as a whole.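 Interpretation: 100, growth as untreated; towards 0, rising growth inhibition; 0, no net growth; 0 to -100, cell death. Compounds scoring below 10 were considered active.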 A number with no mark means an inactive call. The source made the active and inactive calls.
system: CCRF-CEM leukemia; assay: NCI-60 one-dose screen, 48 h (100 = growth as untreated, 0 = no growth, -100 = all killed); settings: 10 µM unless noted

Structure (SMILES) | growth
CCOC(=O)CCC[P+](c1ccccc1)(c1ccccc1)c1ccccc1 | 72.6%
CC1(C)CC[C@]2(C(=O)O)CC[C@]3(C)C(=CC[C@@H]4[C@@]5(C)C/C(=C/c6cccnc6)[C@H](O)C(C)(C)[C@@H]5CC[C@]43C)[C@@H]2C1 | 1.37% [100 µM] (active)
CCC(Br)(CC)C(=O)c1ccc(OCC(=O)O)c(Cl)c1Cl | 116%
C#C[C@]1(O)CC[C@H]2[C@@H]3CC=C4c5nc(Nc6ccccc6[N+](=O)[O-])sc5CC[C@]4(C)[C@H]3CC[C@@]21C | 61.9%
O=C(N/N=C\c1cc(Cl)ccc1O)N/N=C/c1cc(Cl)ccc1O | 27.4%
C=C(C)[C@@H]1CC[C@]2(C(=O)NCCNCCNC(=O)OC(C)(C)C)CC[C@]3(C)[C@H](CC[C@@H]4[C@@]5(C)CCC(=O)C(C)(C)[C@@H]5CC[C@]43C)[C@@H]12 | 14.9% [100 µM]
Cc1cc(C)c(O)c(CNCCCNCc2cc(C)cc(C)c2O)c1 | 68.4%
O=C(Nc1ccc(C(=O)/C=C/c2ccc(N3CCOCC3)cc2)cc1)Nc1ccc([N+](=O)[O-])cc1 | 84.4%
C[C@H]1[C@H](C)CC[C@]2(C(=O)N3CCN(C)CC3)CC[C@]3(C)C(=CC[C@@H]4[C@@]5(C)C/C(=C/c6ccco6)C(=O)C(C)(C)[C@@H]5CC[C@]43C)[C@H]12 | 16.5% [100 µM]
Nc1nc(Cl)c2ncn(Cc3cc4c(cc3I)OCO4)c2n1 | 26.3%
CC1(C)OC2[C@@H](CNC(=O)NC(=O)NC(=O)CI)O[C@@H](n3cnc4c(NC(=O)Nc5ccccc5)ncnc43)[C@H]2O1 (some centres undefined) | -44% (active)
Fc1cc2[nH]ncc2c2c3c(c(-c4cn[nH]c4C(F)(F)F)nc12)C1CCC3C1 (centres undefined) | 11.5%
CC1Cc2c(Cl)ncnc2N(C)c2ccccc21 (centres undefined) | 34.2%
C=C(C)[C@@H]1CC[C@]2(COCCCN)CC[C@]3(C)[C@H](CC[C@@H]4[C@@](C)(CCCNCCCN)[C@H](C(=C)C)CC[C@]43C)[C@@H]12 | -26.9% [100 µM] (active)
CCCCCCSc1ncnc2nc[nH]c12 | 101%
C[C@@H]1C[C@H]2C(=O)O[C@@H](C)[C@H](NC(=O)[C@H](Cc3cc(F)cc(F)c3)NC(=O)Nc3ccc(C4CC4)cc3F)C(=O)N3CCC[C@H]3C(=O)N3CCCC[C@H]3C(=O)N[C@@H](C)C(=O)N2C1 | 39.9%
O=[N+]([O-])c1ccc(O)c(-c2nc3ccccc3s2)c1 | 77.3%
COc1cc2c(cc1OC(C)=O)C(=O)CCCC2 | 102%
COc1ccc(CC(C#N)c2ccc(Cl)cc2)cc1 (centres undefined) | 76.5%
COc1ccc(N(c2nc(-c3ccc([N+](=O)[O-])cc3)cs2)C(C)C)cc1 | 62.5%
C=C(C)[C@@H]1CC[C@]2(C)[C@H](CC[C@@H]3[C@@H]([C@@](C)(O)CCC=C(C)C)CC[C@]32C)[C@@]1(C)CCC(=O)O | 0.565% [100 µM] (active)
CCOc1ccc(S(=O)(=O)Nc2ccc3c(c2)N(S(=O)(=O)CC)CCC3)cc1 | 81.1%
Cc1cnc(N)nc1OCCNC(=O)c1cccc(-c2ccc(S(=O)(=O)Nc3ccc4c(c3)N(C(=O)C3CC3)CCC4)cc2)c1 | 64.1%
Fc1cc2[nH]ncc2c2c3c(c(-c4cn[nH]c4)nc12)CCCC3 | 7.75% (active)
